# Assay results: the supplement of paper PMC10849652
# Targets with a hit are over-represented here; the source holds about 7,900 in all. About 0.6% of all pairs of compound and target were hits. Unmarked numbers belong to inactive results.
# Experiments:
# Assay in all cases: log2 fold change, soluble protein after heating vs DMSO (PISA); higher = thermal stabilisation; K562 cells, 10 uM, 30 min; active = over 0.2 and 3.5 SD of the protein, either way, in both replicates (recomputed)
# [1] = compound: CC1=C(C=C(C=C1)NC(=O)C2=CC(=CC=C2)C(C)(C)C#N)NC3=CC4=C(C=C3)N=CN(C4=O)C
# In short: (§1)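 Soluble protein was defined as the supernatant after 21,000xg for 90 min. It came from K562 cells at 2×10^6 cells/mL given 10 μM compound for 30 min, heated in aliquots for 3 min across 48°C-58°C, pooled, and extracted in PBS with 0.5% NP-40 at 4°C, and was quantified by TMTpro 16plex LC-MS/MS with equalised channel sums. Thermal stability against control samples, from duplicates, is reported as log2 fold change.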
# [2] = compound: CC1=C(C=C(C=C1)NC(=O)C2=CC(=CC=C2)N(C)C)NC(=O)C3=CC=C(C=C3)O
# In short: as §1
# [3] = compound: CC1=CC=C(C=C1)SC2=C3C=C(SC3=CN=C2)C(=O)N
# In short: as §1
# [4] = compound: CC1=NC(=CC=C1)C2=C(N=C(N2)C(C)(C)C)C3=CC4=NC=CN=C4C=C3
# In short: as §1
# Nexturastat A = compound: CCCCN(Cc1ccc(C(=O)NO)cc1)C(=O)Nc1ccccc1 [Nexturastat A]
# In short: as §1
# vemurafenib = compound: CCCS(=O)(=O)Nc1ccc(F)c(C(=O)c2c[nH]c3ncc(-c4ccc(Cl)cc4)cc23)c1F [vemurafenib]
# In short: as §1
# [5] = compound: CCCS(=O)(=O)Nc1ccc(F)c(C(=O)c2c[nH]c3ncc(Cl)cc23)c1F
# In short: as §1
# [6] = compound: CCCc1cc(C)[nH]c(=O)c1CNC(=O)c1cc(-c2ccnc(N3CCN(C)CC3)c2)cc2c1cnn2C(C)C
# In short: as §1
# givinostat = compound: CCN(CC)Cc1ccc2cc(COC(=O)Nc3ccc(C(=O)NO)cc3)ccc2c1 [givinostat]
# In short: as §1
# barasertib = compound: CCN(CCCOc1ccc2c(Nc3cc(CC(=O)Nc4cccc(F)c4)[nH]n3)ncnc2c1)CCOP(=O)(O)O [barasertib]
# In short: as §1
# [7] = compound: CC[C@@H]1C(=O)N(C)c2cnc(Nc3ccc(C(=O)NC4CCN(C)CC4)cc3OC)nc2N1C1CCCC1
# In short: as §1
# volasertib = compound: CC[C@@H]1C(=O)N(C)c2cnc(Nc3ccc(C(=O)N[C@H]4CC[C@H](N5CCN(CC6CC6)CC5)CC4)cc3OC)nc2N1C(C)C [volasertib]
# In short: as §1
# [8] = compound: CC[C@H](C)N1C=C(C2=C(C=C(C=C21)C3=CN=C(C=C3)N4CCNCC4)C(=O)NCC5=C(C=C(NC5=O)C)C)C
# In short: as §1
# epoxomicin = compound: CC[C@H](C)[C@@H](C(=O)N[C@@H]([C@@H](C)O)C(=O)N[C@@H](CC(C)C)C(=O)[C@]1(CO1)C)NC(=O)[C@H]([C@@H](C)CC)N(C)C(=O)C [epoxomicin]
# In short: as §1
# [9] = compound: CCn1c(C(=O)N(C2CC2)C2CC2)cc2c3c(ncn3C)c(Nc3cc(C)n(C)n3)nc21
# In short: as §1
# [10] = compound: CCn1cc(-c2ccnc3[nH]c(-c4cccc(CN(C)C)c4)cc23)c(-c2ccc(NC(=O)N(C)C)cc2)n1
# In short: as §1
# [11] = compound: CN(C)CC(=O)Nc1ccc2[nH]c(=O)c3ccccc3c2c1
# In short: as §1
# rosiglitazone = compound: CN(CCOC1=CC=C(C=C1)C[C@H]2C(=O)NC(=O)S2)C3=CC=CC=N3 (racemic) [rosiglitazone]
# In short: as §1
# [12] = compound: CN1C2=C(C3=C1C(=O)N(N=C3)CC4=CC(=CC=C4)N)SC(=C2)S(=O)C
# In short: as §1
# [13] = compound: CN1CCC(CNc2ccc3ncc(-c4cccc(OC(F)(F)F)c4)n3n2)CC1
# In short: as §1
# Sequence of UniProt Q9BUB7 (Q9BUB7 whole entry, looked up): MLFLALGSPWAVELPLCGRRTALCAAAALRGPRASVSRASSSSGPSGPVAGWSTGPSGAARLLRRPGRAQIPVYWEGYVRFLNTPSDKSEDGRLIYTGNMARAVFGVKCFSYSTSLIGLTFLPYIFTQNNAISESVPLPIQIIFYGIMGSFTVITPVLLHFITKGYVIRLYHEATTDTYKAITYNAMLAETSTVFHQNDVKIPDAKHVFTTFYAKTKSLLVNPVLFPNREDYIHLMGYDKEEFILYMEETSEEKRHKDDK
# Sequence of UniProt Q9H4A3 (Q9H4A3 whole entry, looked up): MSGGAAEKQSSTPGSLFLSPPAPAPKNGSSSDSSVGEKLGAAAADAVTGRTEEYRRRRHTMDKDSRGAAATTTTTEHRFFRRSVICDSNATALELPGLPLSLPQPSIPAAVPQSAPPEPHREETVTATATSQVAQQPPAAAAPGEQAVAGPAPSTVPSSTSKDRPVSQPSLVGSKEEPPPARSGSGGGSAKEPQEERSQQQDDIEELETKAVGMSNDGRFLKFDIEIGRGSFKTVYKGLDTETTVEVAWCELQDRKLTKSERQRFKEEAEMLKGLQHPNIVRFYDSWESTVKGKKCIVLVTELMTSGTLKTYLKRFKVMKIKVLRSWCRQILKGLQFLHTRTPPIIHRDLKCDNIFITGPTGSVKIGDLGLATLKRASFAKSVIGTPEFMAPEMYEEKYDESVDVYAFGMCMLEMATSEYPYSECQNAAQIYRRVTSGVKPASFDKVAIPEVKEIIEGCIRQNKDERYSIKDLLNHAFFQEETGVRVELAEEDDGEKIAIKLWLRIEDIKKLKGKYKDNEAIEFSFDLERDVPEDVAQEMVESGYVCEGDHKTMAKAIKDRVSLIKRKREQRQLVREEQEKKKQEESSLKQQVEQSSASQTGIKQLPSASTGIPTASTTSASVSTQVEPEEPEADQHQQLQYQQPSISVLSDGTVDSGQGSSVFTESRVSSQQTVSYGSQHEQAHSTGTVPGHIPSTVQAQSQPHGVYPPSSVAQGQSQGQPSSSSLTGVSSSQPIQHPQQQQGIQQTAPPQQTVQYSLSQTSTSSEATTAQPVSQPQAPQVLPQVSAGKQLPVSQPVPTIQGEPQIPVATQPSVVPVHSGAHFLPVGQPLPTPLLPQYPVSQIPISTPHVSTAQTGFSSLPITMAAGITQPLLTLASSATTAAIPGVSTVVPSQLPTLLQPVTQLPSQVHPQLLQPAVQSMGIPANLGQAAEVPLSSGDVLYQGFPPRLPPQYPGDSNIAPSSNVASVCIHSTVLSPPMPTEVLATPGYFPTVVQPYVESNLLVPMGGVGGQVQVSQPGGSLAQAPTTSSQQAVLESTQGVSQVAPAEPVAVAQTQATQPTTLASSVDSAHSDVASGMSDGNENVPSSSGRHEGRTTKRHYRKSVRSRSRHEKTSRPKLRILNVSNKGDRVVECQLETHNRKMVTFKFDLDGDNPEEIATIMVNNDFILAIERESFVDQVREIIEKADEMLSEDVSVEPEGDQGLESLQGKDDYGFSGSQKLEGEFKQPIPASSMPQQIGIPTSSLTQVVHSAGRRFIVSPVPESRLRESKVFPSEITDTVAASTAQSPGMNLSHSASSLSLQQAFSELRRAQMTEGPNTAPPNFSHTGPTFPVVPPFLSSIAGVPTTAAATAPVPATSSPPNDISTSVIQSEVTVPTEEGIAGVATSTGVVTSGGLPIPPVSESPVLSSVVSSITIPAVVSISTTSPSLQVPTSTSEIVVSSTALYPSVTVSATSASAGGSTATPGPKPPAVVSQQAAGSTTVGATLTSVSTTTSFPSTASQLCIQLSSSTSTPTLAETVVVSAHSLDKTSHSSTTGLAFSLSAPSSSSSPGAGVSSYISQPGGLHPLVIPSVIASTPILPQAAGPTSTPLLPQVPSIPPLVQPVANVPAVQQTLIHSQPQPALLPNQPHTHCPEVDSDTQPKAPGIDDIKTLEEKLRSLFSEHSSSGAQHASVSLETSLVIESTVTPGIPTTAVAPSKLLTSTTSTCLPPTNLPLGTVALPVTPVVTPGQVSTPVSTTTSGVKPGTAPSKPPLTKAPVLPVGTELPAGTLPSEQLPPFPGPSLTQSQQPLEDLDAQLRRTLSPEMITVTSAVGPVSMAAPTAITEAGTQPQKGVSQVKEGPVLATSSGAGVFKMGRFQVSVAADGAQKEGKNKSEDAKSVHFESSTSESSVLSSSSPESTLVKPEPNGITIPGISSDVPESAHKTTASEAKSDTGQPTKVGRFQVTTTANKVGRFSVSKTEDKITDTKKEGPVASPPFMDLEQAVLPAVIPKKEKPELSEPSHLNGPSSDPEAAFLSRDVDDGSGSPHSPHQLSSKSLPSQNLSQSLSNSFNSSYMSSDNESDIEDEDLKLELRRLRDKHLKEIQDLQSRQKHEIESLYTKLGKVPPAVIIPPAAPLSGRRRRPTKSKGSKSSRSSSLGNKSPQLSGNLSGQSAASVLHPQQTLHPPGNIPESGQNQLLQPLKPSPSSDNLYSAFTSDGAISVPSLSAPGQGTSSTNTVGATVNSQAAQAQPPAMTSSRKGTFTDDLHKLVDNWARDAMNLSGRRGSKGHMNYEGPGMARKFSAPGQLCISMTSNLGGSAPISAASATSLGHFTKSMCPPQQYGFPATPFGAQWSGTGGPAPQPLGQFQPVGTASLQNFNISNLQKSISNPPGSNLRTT
# Sequence of UniProt P13010 (P13010 whole entry, looked up): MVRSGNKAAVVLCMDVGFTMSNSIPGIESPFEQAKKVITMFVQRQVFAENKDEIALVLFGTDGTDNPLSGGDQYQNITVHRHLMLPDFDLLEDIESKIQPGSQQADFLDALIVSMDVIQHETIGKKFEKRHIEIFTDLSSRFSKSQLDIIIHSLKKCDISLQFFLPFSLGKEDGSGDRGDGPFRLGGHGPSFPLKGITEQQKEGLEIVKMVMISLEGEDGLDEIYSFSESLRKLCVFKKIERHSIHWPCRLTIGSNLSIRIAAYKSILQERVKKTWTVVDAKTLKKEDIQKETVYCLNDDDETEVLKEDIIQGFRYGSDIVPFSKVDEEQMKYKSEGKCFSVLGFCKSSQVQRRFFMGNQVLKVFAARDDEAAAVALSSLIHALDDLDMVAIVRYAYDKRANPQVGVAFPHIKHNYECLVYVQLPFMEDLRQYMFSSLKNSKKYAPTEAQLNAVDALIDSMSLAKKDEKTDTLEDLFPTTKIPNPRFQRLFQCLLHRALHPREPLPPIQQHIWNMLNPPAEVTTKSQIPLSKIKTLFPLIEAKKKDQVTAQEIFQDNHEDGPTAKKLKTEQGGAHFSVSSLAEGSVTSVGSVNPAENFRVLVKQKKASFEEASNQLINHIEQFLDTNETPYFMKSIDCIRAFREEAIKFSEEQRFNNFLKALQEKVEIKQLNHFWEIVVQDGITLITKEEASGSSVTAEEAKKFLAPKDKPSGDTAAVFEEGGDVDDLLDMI
# Sequence of UniProt O43379 (O43379 whole entry, looked up): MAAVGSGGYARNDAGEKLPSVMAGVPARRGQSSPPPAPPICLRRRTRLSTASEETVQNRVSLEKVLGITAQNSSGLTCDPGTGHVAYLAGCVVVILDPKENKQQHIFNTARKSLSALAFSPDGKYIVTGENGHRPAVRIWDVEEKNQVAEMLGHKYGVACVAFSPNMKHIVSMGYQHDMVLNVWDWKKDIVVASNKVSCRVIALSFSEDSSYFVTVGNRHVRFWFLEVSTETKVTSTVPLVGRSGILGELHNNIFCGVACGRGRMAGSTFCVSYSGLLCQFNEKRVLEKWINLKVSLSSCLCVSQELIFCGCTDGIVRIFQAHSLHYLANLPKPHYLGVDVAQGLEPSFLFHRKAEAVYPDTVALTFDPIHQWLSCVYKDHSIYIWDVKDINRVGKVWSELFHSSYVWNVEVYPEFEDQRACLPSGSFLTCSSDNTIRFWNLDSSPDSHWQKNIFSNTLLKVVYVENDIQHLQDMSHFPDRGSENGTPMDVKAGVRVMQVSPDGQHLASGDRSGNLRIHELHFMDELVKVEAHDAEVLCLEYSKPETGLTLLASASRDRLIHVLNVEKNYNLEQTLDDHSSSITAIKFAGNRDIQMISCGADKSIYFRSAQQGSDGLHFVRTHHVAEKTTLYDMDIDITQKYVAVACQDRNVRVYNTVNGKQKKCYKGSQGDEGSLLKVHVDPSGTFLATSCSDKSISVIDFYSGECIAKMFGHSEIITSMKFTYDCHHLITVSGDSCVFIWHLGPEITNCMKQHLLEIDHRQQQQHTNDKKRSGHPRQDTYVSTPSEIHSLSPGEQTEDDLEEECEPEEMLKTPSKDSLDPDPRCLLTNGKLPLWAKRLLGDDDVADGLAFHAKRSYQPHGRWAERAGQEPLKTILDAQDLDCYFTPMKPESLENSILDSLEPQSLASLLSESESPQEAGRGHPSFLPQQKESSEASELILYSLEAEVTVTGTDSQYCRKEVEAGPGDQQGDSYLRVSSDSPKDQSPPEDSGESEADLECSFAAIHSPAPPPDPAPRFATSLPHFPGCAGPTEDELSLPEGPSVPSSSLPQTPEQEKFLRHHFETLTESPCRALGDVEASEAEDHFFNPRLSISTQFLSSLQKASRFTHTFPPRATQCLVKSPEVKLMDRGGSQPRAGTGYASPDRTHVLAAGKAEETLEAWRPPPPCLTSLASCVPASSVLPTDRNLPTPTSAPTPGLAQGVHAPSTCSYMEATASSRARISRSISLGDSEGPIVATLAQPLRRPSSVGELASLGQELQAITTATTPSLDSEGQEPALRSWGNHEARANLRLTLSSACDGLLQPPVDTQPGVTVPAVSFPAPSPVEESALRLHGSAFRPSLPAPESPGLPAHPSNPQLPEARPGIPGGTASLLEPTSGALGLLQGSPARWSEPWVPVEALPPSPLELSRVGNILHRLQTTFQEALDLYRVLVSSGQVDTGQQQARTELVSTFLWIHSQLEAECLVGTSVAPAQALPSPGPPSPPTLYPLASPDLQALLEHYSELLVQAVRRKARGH
# Sequence of UniProt A0PJW6 (A0PJW6 whole entry, looked up): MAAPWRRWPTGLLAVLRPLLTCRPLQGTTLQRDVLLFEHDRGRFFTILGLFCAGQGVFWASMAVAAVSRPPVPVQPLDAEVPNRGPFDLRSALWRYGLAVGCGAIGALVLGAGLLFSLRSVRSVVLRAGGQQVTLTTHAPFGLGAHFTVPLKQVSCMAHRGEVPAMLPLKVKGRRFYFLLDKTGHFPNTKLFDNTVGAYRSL
Target,log2 fold change [1],log2 fold change [2],log2 fold change [3],log2 fold change [4],log2 fold change (Nexturastat A),log2 fold change (vemurafenib),log2 fold change [5],log2 fold change [6],log2 fold change (givinostat),log2 fold change (barasertib),log2 fold change [7],log2 fold change (volasertib),log2 fold change [8],log2 fold change (epoxomicin),log2 fold change [9],log2 fold change [10],log2 fold change [11],log2 fold change (rosiglitazone),log2 fold change [12],log2 fold change [13]
WNK1 isoform 7 (UniProt Q9H4A3),-0.047,0.426,-0.006,-0.019,-0.03,-0.023,0.004,-0.006,0.03,0.032,-0.021,-0.01,0.04,0.013,-0.012,-0.005,0.005,0.015,-0.001,0.019
TRAPPC8 (UniProt Q9Y2L5),0.079,-0.036,-0.009,-0.022,0.024,0.026,0.066,0.012,0.066,0.033,-0.092,-0.287 (active),0.077,0.033,-0.023,-0.073,0.015,0.059,0.04,-0.099
TMEM223 (UniProt A0PJW6),0.034,-0.001,-0.026,0.058,-0.13,0.084,0.055,-0.128,0.002,0.041,-0.004,0.043,0.035,-0.01,-0.009,0.022,-0.015,0.032,-0.022,-0.271 (active)
TMEM189-UBE2V1 (UniProt I3L0A0),-0.067,0.017,0.006,-0.003,-0.042,-0.005,-0.056,-0.182,0.024,-0.054,0.054,0.056,-0.137,-0.023,-0.003,0.048,0,0.04,-0.035,-0.009
TMEM70 (UniProt Q9BUB7),0.006,0.051,0.051,0.005,-0.012,-0.011,0.029,-0.053,-0.164,0.047,0.005,0.064,-0.017,0.001,0.257 (active),-0.055,0.001,0.021,-0.048,-0.288 (active)
UBAP1 isoform 4 (UniProt Q9NZ09),0.082,-0.002,0.135,-0.015,-0.049,0.005,0.159,0.018,0.13,0.033,-0.012,-0.545 (active),0,0.092,-0.037,0.006,-0.034,0.022,0.023,-0.089
VRK1 (UniProt Q99986),-0.089,-0.121,0.096,0.063,-0.085,0.122,0.072,0.108,0.046,0.075,-0.184,-0.159,0.102,0.169,-0.107,-0.06,0.135,0.105,-0.028,-0.03
UBE2J1 (UniProt Q9Y385),-0.133,-0.016,0.107,0.04,-0.077,-0.087,-0.071,-0.262,0.098,-0.047,-0.073,-0.165,0.07,0.248,-0.024,0.014,0.01,0.003,-0.083,-0.006
XRCC5 (UniProt P13010),0.073,-0.08,0.044,0.143,0.033,0.115,0.189,0.109,0.234,0.143,-0.172,-0.482,0.207,0.069,-0.103,0.009,0.169,0.114,0.124,-0.087
WDR37 isoform 2 (UniProt Q9Y2I8),0.013,0.068,-0.019,-0.138,0.039,0.01,0.012,0.028,-0.018,0.04,0.078,-0.022,-0.005,-0.049,0.007,-0.049,-0.004,0.078,0.246,-0.005
TTC4 (UniProt O95801),0.051,-0.066,0.032,0.046,0.052,0.059,0.106,0.013,-0.015,0.072,-0.173,-0.316 (active),0.103,0.054,-0.025,-0.039,0.061,0.052,-0.02,-0.11
UBA6,0.086,-0.044,0.032,0.02,-0.027,0.057,0.086,0.036,0.015,0.07,-0.139,-0.189,0.057,0.029,-0.008,-0.031,0.033,0.016,0,0.001
TNPO1 (UniProt Q92973),0.041,0,0.037,0,-0.017,0.015,0.064,-0.009,0.015,-0.005,-0.182,-0.379 (active),0.046,-0.016,0.021,-0.025,0.018,0.012,-0.019,-0.055
U2AF2 (UniProt P26368),-0.076,0.005,-0.066,0.047,-0.048,0.031,0.001,-0.028,0.002,-0.015,-0.057,-0.231 (active),0.039,-0.024,0.029,0,0.002,0.003,0,-0.307 (active)
TRMT10A (UniProt Q8TBZ6),0.006,-0.004,0.063,0.031,-0.079,0.014,-0.017,-0.011,-0.004,-0.019,0.016,-0.013,0.033,0.003,-0.026,-0.037,0.047,0.034,-0.135,-0.075
WDR62 isoform 4 (UniProt O43379),-0.123,-0.015,-0.055,-0.033,0.029,0.008,0.053,-0.014,0.022,0.032,-0.02,-0.496 (active),0.04,0,0.006,0.007,-0.035,0.064,0.047,-0.161
